Results on 54 compounds are retold here after PubChem BioAssay AID485313 (National Center for Advancing Translational Sciences (NCATS), 2010).

Hit rate of the full screen: of about 320,000 compounds, about 7,600 (2.4%) were called active. Not shown: some 3% with an inconclusive outcome. This is one part of a sample in which actives are shown more often than they occur. Calls come from the whole dose curve; as a rule, active = well fitted activation curve with a large enough effect; inconclusive = small, poorly fitted or top-dose-only effect; inactive = no such curve, though single readings can be large or run the other way.
Potency is the fitted concentration of half-maximal effect.

The nature of this experiment: qHTS Assay for NPC1 Promoter Activators.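 For activation: reporter is driven by a mutant NPC1 promoter; % of control where 0% means no effect.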 Note: nearly all actives have a fitted effect of over 60% in size. Particulars: Huh7 NPC1 promoter luciferase reporter, 24 h; series mostly up to 9.22 µM; activation: at the top concentration. The gist of the method:
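Huh7 reporter cells (NPC1 promoter driving luciferase) are dosed with compound for 24 h at 37 °C, 5% CO2; luciferase detection reagent is then added and luminescence measured after 10 min at ambient temperature.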
(In general: In qHTS, concentration-response curves come from the screen itself.)
For `CCc1ccc(NC(=O)N2CCc3ccccc3C2)cc1`, the Potency was 2.24 µM (active). On the same count and under the same terms, the same measure for `CCN1/C(=C/C(=S)Nc2ccccc2)Sc2ccccc21`: 3.98 µM (active).

`Cc1ccc(OCC(=O)Nc2ccccc2C(=O)NC2CC2)cc1`: the “activation” value is 0.788% (inactive).

For the compound `O=C(NCCc1cccc(F)c1)C1CCCN(c2nc3ccccc3s2)C1` (centres undefined), the “activation” value was 3.92% (inactive). On the same count and under the same terms, next, `CC1(C)NC(=O)N(CC(=O)N2CCN(S(=O)(=O)c3ccccc3F)CC2)C1=O`: -4.7% (inactive); `CC(=O)c1c(C)[nH]c(C(=O)OCC(=O)Nc2c(C)cccc2C)c1C`: -10.2% (inactive). Same read-out and setting: next, `O=C(Nc1ccncc1)c1c(F)cccc1F`: 16.4% (inactive). The same measure, in the same setting: next, `CC(NC(=O)CN(C)S(=O)(=O)c1ccc(F)cc1)C1CC2CCC1C2` (centres undefined): 6.05% (inactive). Turning to `O=C(Nc1ccccc1)Nc1nc2ccccc2s1`, the Potency was 2.82 µM (active). Still for that read-out and setting: the same measure for `O=C(O)c1ccc(N/N=C/c2cn(-c3ccccc3)nc2-c2cccs2)cc1`: 1.26 µM (active). Consider `O=C(O)C1CCN(C(=O)OCc2ccccc2)CC1`, for which the Potency is 2 µM (active).

Consider `Cc1ccccc1-c1cc(C(=O)NCC2CC2)n(CC2CC(c3cccnc3)=NO2)n1` (centres undefined), for which the “activation” value was -0.342% (inactive). Consider `O=C(CN1CCN(S(=O)(=O)c2cccc(Cl)c2)CC1)N1CCCCC1`, for which the “activation” value was -1.44% (inactive). With `COc1ccc(Cn2c(=S)[nH]c3cc(C(=O)N4CCCCC4)ccc3c2=O)cc1`, the “activation” value is 13.8% (inactive). Regarding `COc1ccc(-c2noc(CNC(=O)C(C)Oc3ccccc3)n2)cc1` (centres undefined), the “activation” value was -2.92% (inactive). For `COc1ccc(C(=O)Cc2cnn(-c3ccccc3)c2)c(O)c1`, the Potency was 2.51 µM (active).

`CC(C)Oc1ccc(S(=O)(=O)N2CCOCC2)cc1NC(=O)C1CCCC1`: the “activation” value is 1.15% (inactive). On the same count and under the same terms, next, `CC1(C)O[C@@H]2[C@H](O1)[C@@H](COS(=O)(=O)O)O[C@H]2n1ccc(=O)[nH]c1=O`: 0.649% (inactive). Regarding `Cc1ccc(S(=O)(=O)Nc2nc(CN3CCOCC3)nc3sc(C)c(C)c23)cc1`, the “activation” value is -3.18% (inactive). Turning to `CCCCC/C=C/C1=CC(=O)C[C@H](c2ccc(Cl)cc2)C1`, the “activation” value is -8.4% (inactive).

Take `Cc1cc(C)c(S(=O)(=O)N2CCC(C(=O)OCc3c(C)noc3C)CC2)c(C)c1`: the “activation” value was -2.63% (inactive). Turning to `COc1ccc(CC(=O)c2ccc(O)cc2O)cc1OC`, the “activation” value was 10.8% (inactive). Consider `COc1ccc(Cl)cc1C(=O)OCC(=O)NCc1cccs1`, for which the “activation” value was 0.231% (inactive). Consider `Cc1noc(C)c1COc1ccc(C(=O)NCCOc2ccccc2)cc1`, for which the “activation” value was 14% (inactive). As to `COc1ccc(-c2nc3n(c2Br)CCC3)cc1`, the Potency is 2.82 µM (active).

As to `NC(=O)CSc1nnc(NC(=O)c2ccc(Br)o2)s1`, the “activation” value was 18.3% (inactive).

On to `Cc1cccc(OCCC(=O)OCc2csc(CC(=O)Nc3ccccc3C)n2)c1`, for which the “activation” value is -2.87% (inactive). On the same count and under the same terms, the same measure for `Cc1cc(C)nc(N2CCC(C(=O)Nc3ccc4c(c3)OCCO4)CC2)n1`: -3.44% (inactive); for `O=C(CN1CCN(c2ccccn2)CC1)N1CCc2ccccc21`: -0.609% (inactive). As for `CCCn1nc(C(=O)OCc2nc(N)nc(Nc3ccccc3C)n2)c2ccccc2c1=O`, the “activation” value was -0.194% (inactive). In the case of `O=C(CSc1nnc(-c2ccc([N+](=O)[O-])cc2)o1)Nc1ccccn1`, the Potency is 0.708 µM (active). Take `COC(=O)c1ccc(C)c(NC(=O)C2CC(=O)N(C3CCCC(C)C3C)C2)c1` (centres undefined): the “activation” value is -3.54% (inactive).

Turning to `Cn1nccc1NS(=O)(=O)c1ccc(F)cc1`, the Potency is 0.0003 µM (active).

`CCOC(=O)CSc1nnc(-c2ccc([N+](=O)[O-])cc2)o1`: the “activation” value was -4.24% (inactive).

Consider `O=C(Nc1ccc2c(c1)OCCO2)C1CCCC1`, for which the “activation” value was 21.2% (inactive). With `O=C(Nc1ccnc(-c2ccncc2)n1)c1cccs1`, the “activation” value was -1.33% (inactive). As for `Cc1cc(C(=O)CSc2nc(N)cc(=O)[nH]2)c(C)n1-c1cccc(F)c1`, the “activation” value is -13.5% (inactive). Still for that read-out and setting: next, `O=C(NCC(=O)N1CCCCCCC1)c1ccccc1Cl`: 0.782% (inactive); `CC(C)n1ncc2c(C(=O)NCc3ccccc3CN(C)C)cc(C3CC3)nc21`: -4.26% (inactive). For the compound `Cc1ccc(N/C=C/C(=O)c2ccccc2)cc1C`, the Potency is 2 µM (active). In the case of `Cc1ccccc1NC(=O)NNC(=O)OC(C)(C)C`, the “activation” value is 0.144% (inactive). On to `CN(C)CCCN(C(=O)c1ccc(S(=O)(=O)N2CCCCCC2)cc1)c1nc2ccc(Br)cc2s1`, for which the “activation” value is -4.3% (inactive). Same read-out and setting: the same measure for `COc1cc(C(=O)NCC(c2ccco2)N2CCCC2)ccc1OCc1ccccc1` (centres undefined): 0.375% (inactive). Same read-out and setting: the same measure for `CC(=O)c1ccc(S(=O)(=O)NCCC(=O)N2CCN(c3ccccn3)CC2)cc1`: -0.622% (inactive); for `O=C(c1ccc(F)cc1)n1cc(C(=S)N2CCOCC2)c2ccccc21`: 1.36% (inactive); for `COC(=O)c1cc(OC)c(OC)cc1NC(=O)CSc1ccc(C)cc1`: -1.59% (inactive). In the case of `O=C(Nc1cc2ccccc2oc1=O)C1CCCCC1`, the Potency is 0.447 µM (active). Consider `COC(=O)c1cccc(NC(=O)c2cccc(N3C(=O)CCC3=O)c2)c1`, for which the “activation” value was -0.0039% (inactive). With `Cc1ccc(NC(=O)CN(C)C(=O)COC(=O)c2nccnc2N)cc1`, the “activation” value was -1.17% (inactive). Still for that read-out and setting: next, `Cc1cc(C#N)c(SCC(N)=O)nc1-c1ccc(F)cc1`: 0.168% (inactive). Still for that read-out and setting: next, `CCOC(=O)c1ccc(NC(=S)Nc2cc(C)cc(C)n2)cc1`: -5.29% (inactive); `O=C(Nc1ccccc1)c1ccco1`: 23% (inactive).

As for `Cc1nn(Cc2ccccc2)c(C)c1C(=O)N1CCN(CC(=O)Nc2ccccc2Cl)CC1`, the “activation” value is 0.571% (inactive). Consider `COc1ccc(C2/C(=C(/O)c3ccccc3)C(=O)C(=O)N2C)c(OC)c1` (centres undefined), for which the “activation” value was -0.891% (inactive).
